Assay results as given in PubChem BioAssay (Tox21).
“And” between values parts separate entries of the source, which are not always exact repeats. Equal entries are not always repeated. Results filed as inconclusive are left out. Entries that show only a call come without a potency. Some compounds were tested as several samples or in several runs, with calls that do not always agree. The source made the active and inactive calls. Calls follow the shape of the dose curve; as a rule, active = well fitted curve in the direction sought with a large enough effect in the repeat runs; inconclusive = weak or mixed curves; inactive = no such curve, though single readings can be large; an effect the other way counts as inactive or inconclusive.

Experiments:
[1] = A CellTox Green Cytotoxicity Assay to monitor cytotoxicity in HEK293 cells - 32 hour (AID 1224881); settings: CellTox Green fluorescence; series mostly up to 76.8 µM; also: nearly all actives have a fitted effect of over 40% in size; also: potency is read from the fitted curve at half-maximal effect
Method in brief: (§1)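 Nonlytic real-time cytotoxicity: HEK293 + CellTox Green reagent plated, 5 h preincubation, pintool compound addition (23 nL in DMSO), 37 C for 40 h, fluorescence measured at successive time points.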

[2] = A CellTox Green Cytotoxicity Assay to monitor cytotoxicity in HepG2 cells - 32 hour (AID 1224883); settings: CellTox Green fluorescence; series mostly up to 76.8 µM; also: nearly all actives have a fitted effect of over 50% in size; also: potency is read from the fitted curve at half-maximal effect
Method in brief: (§2)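 Read-out is fluorescence of a cyanine dye excluded from live cells that stains DNA of dead HepG2 cells, with signal proportional to cytotoxicity. Plates were read at 0, 8, 16, 24, 32 and 40 h after compound addition.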

[3] = A CellTox Green Cytotoxicity Assay to monitor cytotoxicity in HEK293 cells - 8 hour (AID 1224884); settings: CellTox Green fluorescence; series mostly up to 76.8 µM; also: nearly all actives have a fitted effect of over 35% in size
Method in brief: as §1

[4] = qHTS RealTime-Glo MT Cell Viability Assay in HepG2 cells - 16 hour (AID 1224885); settings: RealTime-Glo luminescence; series mostly up to 76.8 µM; also: nearly all actives have a fitted effect of over 50% in size; also: potency is read from the fitted curve at half-maximal effect
Method in brief: (§3)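 Tox21 10K library screened in qHTS format on HepG2 cells carrying RealTime-Glo reagents. Compounds were added after a 5 h preincubation, and the luminescent signal from continuous culture was measured repeatedly during 40 h treatment.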

[5] = qHTS RealTime-Glo MT Cell Viability Assay in HEK293 cells - 24 hour (AID 1224886); settings: RealTime-Glo luminescence; series mostly up to 76.8 µM; also: nearly all actives have a fitted effect of over 50% in size; also: potency is read from the fitted curve at half-maximal effect
Method in brief: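 Luminescence generated by NanoLuc from substrate produced by living HEK293 cells served as the viability signal. Each value reflects the reading at its stated time point during continuous 40 h compound exposure at 37 C.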

[6] = qHTS RealTime-Glo MT Cell Viability Assay in HEK293 cells - 8 hour (AID 1224887); settings: RealTime-Glo luminescence; series mostly up to 76.8 µM; also: nearly all actives have a fitted effect of over 50% in size; also: potency is read from the fitted curve at half-maximal effect
Method in brief: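 Cells were seeded together with NanoLuc luciferase and a prosubstrate that viable cells reduce to a luciferase substrate. After a 5 h incubation at 37 C/5% CO2, compounds were added and luminescence was measured repeatedly during 40 h of treatment.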

[7] = A CellTox Green Cytotoxicity Assay to monitor cytotoxicity in HEK293 cells - 16 hour (AID 1224888); settings: CellTox Green fluorescence; series mostly up to 76.8 µM; also: nearly all actives have a fitted effect of over 35% in size
Method in brief: as §1

[8] = qHTS RealTime-Glo MT Cell Viability Assay in HepG2 cells - 0 hour (AID 1224889); settings: RealTime-Glo luminescence; series mostly up to 76.8 µM; also: nearly all actives have a fitted effect of over 50% in size; also: potency is read from the fitted curve at half-maximal effect
Method in brief: as §3

[9] = A CellTox Green Cytotoxicity Assay to monitor cytotoxicity in HepG2 cells - 8 hour (AID 1224890); settings: CellTox Green fluorescence; series mostly up to 76.8 µM; also: nearly all actives have a fitted effect of over 45% in size; also: potency is read from the fitted curve at half-maximal effect
Method in brief: as §2

Compound	Potency [1]	Potency [2]	Potency [3]	Potency [4]	Potency [5]	Potency [6]	Potency [7]	Potency [8]	Potency [9]
O=[N+]([O-])c1ccc(Cl)c([N+](=O)[O-])c1	19.8 µM (active) and 24.5 µM (active)	35.2 µM (active) and 24.5 µM (active)	inactive	39.5 µM (active) and 17.4 µM (active)	11.1 µM (active) and 12.3 µM (active)	14 µM (active) and 17.4 µM (active)	inactive	inactive	61.7 µM (active)
CCC1(c2ccc(N)cc2)CCC(=O)NC1=O (stereo unspecified)	inactive	inactive	inactive	inactive	inactive	inactive	inactive	inactive	inactive
CCOP(=S)(OCC)SCSC(C)(C)C	inactive	inactive	inactive	inactive	inactive	inactive	inactive	inactive	inactive
CNC(=O)CSP(=S)(OC)OC	inactive	inactive	inactive		inactive	inactive	inactive	inactive	inactive
CC(C)COC(=O)c1ccccc1C(=O)OCC(C)C	inactive	inactive	inactive		inactive	inactive	inactive	inactive	inactive
Cc1cc(Cl)ccc1N=CN(C)C	inactive	inactive	inactive	inactive	inactive	inactive	inactive	inactive	inactive
Cn1c(-c2ccccc2)cc(-c2ccccc2)[n+]1C	inactive	inactive	inactive	inactive		inactive	inactive	inactive	inactive
CCN(CC)C(=O)C(C)Oc1cccc2ccccc12 (stereo unspecified)	inactive	inactive	inactive	inactive	inactive	inactive	inactive	43.6 µM (active)	inactive
CCCCSP(=O)(SCCCC)SCCCC	inactive	inactive	inactive	inactive	inactive	inactive	inactive	inactive	inactive
ClCC(Cl)CCl	inactive	inactive	inactive	inactive	inactive	inactive	inactive	inactive	inactive
CC(C)(O)C(=O)Nc1ccc([N+](=O)[O-])c(C(F)(F)F)c1	inactive	inactive	inactive	inactive	25.1 µM (active) and 17.9 µM (active)	25.1 µM (active)	inactive	inactive	inactive
COC(=O)Nc1nc2ccccc2[nH]1	inactive	6.17 µM (active) and inactive	inactive	inactive	inactive	inactive	inactive	inactive	inactive
Cl	inactive	inactive	inactive	inactive	inactive	inactive	inactive	inactive	inactive
CS(=O)(=O)NC(=O)c1cc(Oc2ccc(C(F)(F)F)cc2Cl)ccc1[N+](=O)[O-]	inactive	inactive	inactive	inactive	inactive	inactive	inactive	inactive	inactive
Oc1ccc(Cl)cc1Cc1ccccc1	12.3 µM (active) and 22.1 µM (active) and 21.3 µM (active)	inactive and 33.1 µM (active)	inactive	49.6 µM (active) and inactive	21.9 µM (active) and 19.7 µM (active)	21.9 µM (active) and 26.3 µM (active) and 21.3 µM (active)		inactive	inactive and 31.3 µM (active)
COP(=S)(OC)Oc1ccc(S(=O)(=O)N(C)C)cc1	inactive	inactive	inactive	inactive	inactive	inactive	inactive	inactive	inactive

Compound	Potency [1]	Potency [2]	Potency [3]	Potency [4]	Potency [5]	Potency [6]	Potency [7]	Potency [8]	Potency [9]
ClC(Cl)=C(Cl)C(Cl)=C(Cl)Cl	inactive	inactive	inactive	inactive	inactive	inactive	inactive	inactive	inactive
CCNc1nc(Cl)nc(NC(C)(C)C#N)n1	inactive	inactive	inactive	inactive	inactive	inactive	inactive	inactive	inactive
Cc1ccc(N=CN(C)C=Nc2ccc(C)cc2C)c(C)c1	inactive	43.6 µM (active) and inactive	inactive		39.1 µM (active) and 38.9 µM (active) and inactive	inactive	inactive	inactive	inactive
CC(C)(O)C#N	inactive	inactive	inactive		inactive	inactive	inactive	inactive	inactive
C[N+](C)(C)CC(=O)[O-]	inactive	inactive	inactive		inactive	inactive	inactive	inactive	inactive
C[C@]12CC[C@H]3[C@@H](CCC4=CC(=O)CC[C@@H]43)[C@@H]1CC[C@@H]2O	inactive	inactive	inactive	inactive	inactive	inactive	inactive	inactive	inactive
NC(=O)CN1CCCC1=O	inactive	inactive	inactive	inactive	inactive	inactive	inactive	inactive	inactive
Clc1ccccc1-c1nnc(-c2ccccc2Cl)nn1	inactive	inactive	inactive		inactive	inactive	inactive	inactive	inactive
CC(C)=CC1C(C(=O)OCN2C(=O)C3=C(CCCC3)C2=O)C1(C)C (stereo unspecified)	inactive	inactive	inactive		inactive	inactive	inactive	inactive	inactive
c1ccc2c(c1)Nc1ccccc1S2	inactive	inactive	inactive		11 µM (active) and 10.7 µM (active)	13.8 µM (active) and 10.7 µM (active)	inactive	inactive	inactive
C[N+](C)(C)CC(=O)O	inactive	inactive	inactive	inactive	inactive	inactive	inactive	inactive	inactive
CCOP(=S)(OCC)SCn1c(=O)oc2cc(Cl)ccc21	inactive	inactive	inactive	inactive	26.3 µM (active) and 21.9 µM (active)	26.3 µM (active) and 15.5 µM (active)	inactive	inactive	inactive
CC(C)(C#N)N=NC(C)(C)C#N	inactive	inactive	inactive		inactive	inactive	inactive	inactive	inactive
O=C1Nc2ccc(Cl)cc2C(c2ccccc2)=NC1O (stereo unspecified)	inactive	inactive	inactive	inactive	inactive	inactive	inactive	inactive	inactive
CCNCC	inactive	inactive	inactive		inactive	inactive	inactive	inactive	inactive
[CH3][Sn]([Cl])([Cl])[Cl]	inactive	inactive	inactive	inactive	inactive	inactive	inactive	inactive	inactive
